These results are taken from PubChem BioAssay AID651610 (Broad Institute, 2012).

Screen size: about 360,000 compounds; about 3,900 (1.1%) were called active. Many of the other results were omitted from the sample, so actives are more common in it than they were. A number with no mark means an inactive call.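 How the source made its calls: active means mean replicate inhibition score of at least 50 and every replicate individually at or above 50; inconclusive means only one of the two criteria met; inactive means mean below 50 and not all replicates reaching 50.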

As usually defined, the inhibition is the relative decrease from the control value, in per cent.

The assay is described as follows: inhibitors of HIV-1 Env-driven cell-cell fusion, primary screen, HeLa-JRFL effector, CEM21 target cells, luciferase (AID 651610).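 Further: 0% = plate neutral controls and 100% = maraviroc near 300 nM.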 As to conditions: stronger effect = higher value; at 16.7 µM unless noted.
On to `C[C@H]1CN([C@@H](C)CO)C(=O)c2cc(Br)cnc2O[C@@H]1CN(C)S(=O)(=O)c1ccc(F)cc1`, for which the inhibition was 48%.

With `CCn1c(SCC(=O)NC2CCCC2)nnc1-c1ccoc1C`, the inhibition was -2.28% [at 12.3 µM].

Regarding `CN1CCn2cnc(C(=O)NCC(=O)OC(C)(C)C)c2C1=O`, the inhibition was 2.91% [at 12.3 µM].

For the compound `CCOC(=O)C1=C(CN2CCc3ccccc32)NC(=O)NC1c1ccc(Cl)cc1` (stereo not given), the inhibition is 58% [at 12.3 µM] (active).

In the case of `Cc1ccccc1-n1cc(CNC(=O)CC2C(=O)NCCN2C/C=C/c2ccccc2)cn1` (stereo not given), the inhibition was 58% [at 12.3 µM] (active).

Consider `CCC(=O)N(C)C[C@@H]1Oc2ncc(C3=CCCC3)cc2C(=O)N([C@H](C)CO)C[C@@H]1C`, for which the inhibition was 0.169%.

In the case of `COc1ccc(S(=O)(=O)Nc2ccc3c(c2)C(=O)N([C@@H](C)CO)C[C@H](C)[C@@H](CN(C)C(=O)NC(C)C)OCCCC[C@H](C)O3)cc1`, the inhibition is 1.4%.

For the compound `CN1CCN(C(=O)C[C@H]2C[C@@H]3c4cc(NC(=O)Nc5ccc(C(F)(F)F)cc5)ccc4O[C@@H]3[C@H](CO)O2)CC1`, the inhibition was 7.48%.

Turning to `Cc1noc(C)c1NC(=O)N[C@@H]1CC[C@H](CCNC(=O)C2CCC2)O[C@@H]1CO`, the inhibition was 5.86%.

In the case of `C[C@H](CO)N1C[C@H](C)[C@@H](CN(C)CC2CCOCC2)Oc2ncc(C#Cc3ccc(F)cc3)cc2C1=O`, the inhibition was 7.54%.

On to `CCN(C[C@H]1N[C@@](Cc2ccccc2)(C(=O)OC)[C@H]2C(=O)N(Cc3ccccc3)C(=O)[C@@H]12)C(=O)c1ccc(C)cc1`, for which the inhibition is -47.2% [at 12.3 µM].

Turning to `COc1ccc2cc(-c3[nH]ncc3CNCCn3nc(C)cc3C)ccc2c1`, the inhibition was -11.4% [at 12.3 µM].

Take `CCCOc1cccc(C(=O)NCCCNC(=O)c2cccnc2)c1`: the inhibition was 11.1% [at 12.3 µM].

Take `COc1ccc(CCNC(=O)C2CCCN(Cc3nc(-c4cccc(Cl)c4)oc3C)C2)cc1OC` (stereo not given): the inhibition is 81.2% [at 12.3 µM] (active).

Regarding `COc1ccc(NC(=O)c2oc3ccc(S(=O)(=O)N4CCOCC4)cc3c2C)cc1`, the inhibition is 6.27% [at 12.3 µM].

Consider `COc1ccc(C(=O)Nc2nc(-c3ccc(S(=O)(=O)N4CCOCC4)cc3)cs2)cc1`, for which the inhibition is 93.5% [at 12.3 µM] (active).

For `CCS(=O)(=O)Nc1ccc2c(c1)C(=O)N(C)[C@H]1CC[C@H](CC(=O)NCc3ccccc3F)O[C@H]1CO2`, the inhibition was -0.764%.

As for `C[C@@H]1CCCCO[C@H](CN(C)Cc2ccc(C(F)(F)F)cc2)[C@H](C)CN([C@@H](C)CO)C(=O)c2cc(N(C)C)ccc2O1`, the inhibition is 6.26%.

`CN1CCN(C(=O)C[C@@H]2C[C@@H]3c4cc(NC(=O)c5ccc6c(c5)OCO6)ccc4O[C@@H]3[C@H](CO)O2)CC1`: the inhibition was 2.49%.

`CCOC(=O)C1=CC[C@@H](c2ccccc2)N(S(=O)(=O)c2ccc(C)cc2)[C@H]1c1ccc(CC)cc1`: the inhibition is 44.3% [at 12.3 µM].

Take `COc1ccccc1-c1cnc2c(c1)C(=O)N([C@@H](C)CO)C[C@H](C)[C@H](CN(C)C(=O)c1ccncc1)O2`: the inhibition is 2.54%.

Turning to `Cc1ccccc1C1CC(c2cccs2)=NN1S(C)(=O)=O` (stereo not given), the inhibition is -91.6% [at 12.3 µM].

Take `COc1ccc2cc(C3=CC(=O)C[C@H](c4ccc5c(c4)OCO5)C3)ccc2c1`: the inhibition is -8.67% [at 12.3 µM].

Take `Cc1ccc(S(=O)(=O)Nc2ccc3ncccc3c2)cc1`: the inhibition was 60.8% [at 12.3 µM] (active).

On to `CCOC(=O)C1CCCN(C(=O)c2cc(-c3cccs3)oc2C)CC1` (stereo not given), for which the inhibition was 29.9% [at 12.3 µM].

Take `C[C@H]1CN([C@@H](C)CO)C(=O)Cc2cc(NS(=O)(=O)c3ccc(F)cc3)ccc2O[C@H]1CN(C)Cc1ccc(C(F)(F)F)cc1`: the inhibition is -1.59%.

Take `Cn1c(CNC(=O)c2ccco2)nnc1SCC(=O)N1CCN(c2ccccc2)CC1`: the inhibition was -10.4% [at 12.3 µM].

Consider `NC(c1ccccc1)c1csc(NC(=O)Nc2cccc(C(F)(F)F)c2)n1` (stereo not given), for which the inhibition was 39.2% [at 12.3 µM].

For the compound `O=C(NCC(F)(F)F)[C@H]1[C@H](CO)[C@H]2Cn3c(ccc(-c4ccncc4)c3=O)[C@H]2N1Cc1ccncc1`, the inhibition is -9.96%.

As for `CCCCC[C@@H]1C=C(C(=O)OCC)[C@H](c2ccccc2)N1S(=O)(=O)c1ccc(C)cc1`, the inhibition is -5.02% [at 12.3 µM].

As to `CCCCn1nnnc1C(c1ccccc1)N1CCN(c2ccccc2OC)CC1` (stereo not given), the inhibition is 6.77% [at 12.3 µM].

Consider `CCOC(=O)C1=C(CN2CCc3ccccc32)NC(=O)NC1c1cccc([N+](=O)[O-])c1` (stereo not given), for which the inhibition was 64.3% [at 12.3 µM] (active).

For the compound `C[C@@H]1CN([C@@H](C)CO)S(=O)(=O)c2ccc(C#CC3CCCC3)cc2O[C@H]1CN(C)S(C)(=O)=O`, the inhibition is 6.95%.

Regarding `COc1ccccc1CNC(=O)C[C@H]1C[C@@H]2c3cc(NC(=O)c4ccc5c(c4)OCO5)ccc3O[C@@H]2[C@H](CO)O1`, the inhibition is 4.06%.

Consider `COc1cccc(Nc2nc(N)c([N+](=O)[O-])c(NCc3ccco3)n2)c1`, for which the inhibition is 56.2% [at 12.3 µM] (active).

Regarding `C[C@H](CO)N1C[C@H](C)[C@@H](CN(C)S(=O)(=O)c2cccs2)OCCCC[C@H](C)Oc2ccc(NS(=O)(=O)c3ccccc3)cc2C1=O`, the inhibition is -0.163%.

For the compound `COc1ccc(/C=N/N(C)C2=NS(=O)(=O)c3ccccc32)cc1OC`, the inhibition is 1.34% [at 12.3 µM].

Turning to `COc1ccc([N+](=O)[O-])cc1N(CC(O)CN(CC(C)C)CC(C)C)S(=O)(=O)c1ccc(C)cc1` (stereo not given), the inhibition is -12.9% [at 12.3 µM].

For the compound `CSCCC(NC(=O)c1ccccc1)C(=O)N1CCN(Cc2ccc(Cl)cc2)CC1` (stereo not given), the inhibition was 11.5% [at 12.3 µM].

`O=C(N[C@@H]1C=C[C@H](CC(=O)N2CCCCC2)O[C@H]1CO)c1cccc(F)c1`: the inhibition is 2.78%.

Regarding `C[C@@H]1CN([C@H](C)CO)C(=O)c2cc(NS(=O)(=O)c3ccccc3)ccc2O[C@H]1CN(C)C(=O)Nc1ccc2c(c1)OCO2`, the inhibition is -19.2%.

With `CC(C)CC#Cc1cnc2c(c1)C(=O)N([C@@H](C)CO)C[C@H](C)[C@@H](CN(C)C(=O)c1cccc(F)c1)O2`, the inhibition is -7.05%.

On to `CO[C@H]1CN(C)C(=O)c2cc(NC(=O)c3ccccc3)ccc2OC[C@H](C)NC[C@H]1C`, for which the inhibition is -18.7%.

On to `COC(=O)[C@@]12C[C@@H](CC(=O)NCc3cccc(C(F)(F)F)c3)C(=O)N(Cc3ccco3)C1=CCC(C)(C)C2`, for which the inhibition is 74.9% [at 12.3 µM] (active).

On to `O=C(COC(=O)Cn1cnc2ccccc2c1=O)NCc1ccccc1Cl`, for which the inhibition is 0.405% [at 12.3 µM].

In the case of `C[C@@H]1CCCCO[C@H](CN(C)C(=O)C2CCCCC2)[C@@H](C)CN([C@H](C)CO)C(=O)c2cc(NC(=O)C3CCCCC3)ccc2O1`, the inhibition is 13.6%.

`C[C@@H]1CN([C@H](C)CO)C(=O)c2c(c3ccccc3n2C)-c2ccccc2CO[C@H]1CN(C)C(=O)[C@@H](Cc1ccccc1)N(C)C`: the inhibition was -56.3%.

For `C[C@@H]1CN([C@@H](C)CO)C(=O)c2cc(NS(=O)(=O)c3ccccc3)ccc2O[C@@H](C)CCCCO[C@H]1CN(C)S(=O)(=O)c1cccs1`, the inhibition was -25.8%.

Regarding `CN(Cc1ccc(F)cc1)C(=O)CN1C(=O)c2ccccc2S1(=O)=O`, the inhibition is -26% [at 12.3 µM].

For `Cc1noc(C)c1S(=O)(=O)Nc1ccc2c(c1)CC(=O)N([C@H](C)CO)C[C@H](C)[C@H](CN(C)S(=O)(=O)c1cn(C)cn1)O2`, the inhibition is -15.2%.

On to `O=C(Cc1ccncc1)NCC[C@H]1CC[C@H](NC(=O)C2CC2)[C@H](CO)O1`, for which the inhibition is 4.94%.

With `CN(C)c1nc(-c2cccnc2)nc(-c2ccc(Cl)cc2)c1C#N`, the inhibition is -27.7% [at 12.3 µM].

On to `O=C(NC(c1ccc(Cl)cc1)c1cnccn1)C1CCN(Cc2ccc(Cl)cc2)CC1` (stereo not given), for which the inhibition was 16.4% [at 12.3 µM].

With `Cc1ccccc1S(=O)(=O)N[C@H]1CC[C@@H](CCn2cc(Cc3ccccc3)nn2)O[C@H]1CO`, the inhibition was 0.428%.

On to `C[C@@H]1CCCCO[C@H](CN(C)Cc2ccc(C(F)(F)F)cc2)[C@H](C)CN([C@H](C)CO)C(=O)c2cc(NC(=O)Nc3ccc(F)cc3)ccc2O1`, for which the inhibition is 9.27%.

For the compound `CCCCCCCNC(=O)C1(CC2CC(c3cccc(Br)c3)=NO2)CCN(C(=O)c2cc(OCC)c(OCC)c(OCC)c2)CC1` (stereo not given), the inhibition is 28.1% [at 12.3 µM].

Consider `CCC(CC)c1nnc(NC(=O)C2=COCCO2)s1`, for which the inhibition is -12% [at 12.3 µM].

On to `O=C1c2cccnc2C(Nc2ccc(S(=O)(=O)N3CCCCCC3)cc2)N1Cc1ccccc1` (stereo not given), for which the inhibition was 75.5% [at 12.3 µM] (active).

On to `CCOc1ccc(N2C(=O)CC(N(CCc3ccc(OC)c(OC)c3)C(=S)Nc3ccccc3)C2=O)cc1` (stereo not given), for which the inhibition is 58.4% [at 12.3 µM] (active).

As to `COCCCNC(=O)c1ccc(-c2c(C)noc2C)c2ccoc12`, the inhibition is -11% [at 12.3 µM].

Regarding `O=C(CCS(=O)(=O)c1ccccc1)Nc1nc2c(s1)CCCC2`, the inhibition was 60.1% [at 12.3 µM] (active).

Consider `Cc1ccc(S(=O)(=O)N(C)C[C@@H]2OCCCC[C@H](C)Oc3ccc(NS(=O)(=O)c4cn(C)cn4)cc3C(=O)N([C@H](C)CO)C[C@@H]2C)cc1`, for which the inhibition was -30.7%.

In the case of `CC1(C(=O)N/N=C/c2cc3c(cc2Br)OCO3)CC1(Br)Br` (stereo not given), the inhibition was 102% [at 12.3 µM] (active).

On to `O=C(NCC[C@@H]1CC[C@H](NC(=O)C2CC2)[C@H](CO)O1)c1cnccn1`, for which the inhibition was 1.75%.

On to `Cc1occc1C(=O)Nc1cccc(S(=O)(=O)N2CCOCC2)c1`, for which the inhibition is -25.4% [at 12.3 µM].
